RE007 growth inh: less growth of the S. pombe RE007 Vpr strain | 0.21% of 360,000 active | Potency, µM (doses to about 92.2 µM), for the others: at the top dose activity change, negative = less growth, hits mostly inhibitors | S. pombe RE007 Vpr strain, BacTiter-Glo ATP luminescence, 24 h; active = well fitted falling curve with a large enough effect; inconclusive = small, poorly fitted or top-dose-only effect; inactive = no such curve, though single readings can be large or run the other way; also: nearly all actives have a fitted effect of over 50% in size
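Fission yeast strain RE007, carrying one chromosomally integrated HIV-1 vpr copy, was seeded at OD 0.01 in PMG+AL medium with 23 nL pinned compound. After 24 h at 30 °C and 99% humidity, viability was read by BacTiter-Glo luminescence.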
AmpC inh no detg: AmpC beta-lactamase inhibition without detergent; AmpC nitrocefin hydrolysis, absorbance 480 nm, 0.0001% Triton; Potency, µM (highest dose often 57.1 µM), inactives show top-dose activity change, negative = inhibition, most hits filed as inhibitors; 0.52% of 330,000 active;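 also: plate controls were no compound for no effect and no enzyme for full effect; nearly all actives have a fitted effect of over 20% in size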
Target sequence (P00811 whole entry, looked up): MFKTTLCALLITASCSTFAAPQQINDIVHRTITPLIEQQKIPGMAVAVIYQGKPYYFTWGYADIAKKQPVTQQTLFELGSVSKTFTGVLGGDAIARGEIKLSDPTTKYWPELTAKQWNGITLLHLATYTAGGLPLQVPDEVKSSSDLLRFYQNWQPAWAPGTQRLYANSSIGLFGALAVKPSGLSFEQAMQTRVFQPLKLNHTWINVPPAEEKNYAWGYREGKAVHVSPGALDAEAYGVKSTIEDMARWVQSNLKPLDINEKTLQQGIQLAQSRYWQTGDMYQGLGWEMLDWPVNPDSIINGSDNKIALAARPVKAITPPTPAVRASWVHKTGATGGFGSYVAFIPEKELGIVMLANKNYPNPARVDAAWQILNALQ
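AmpC (5.3 nM in the dispensed reagent) in 20 mM phosphate pH 7.0 with 0.01% (detergent screen) or 0.0001% Triton X-100 was preincubated with compounds for 15 min at room temperature. Nitrocefin was then added from an 800 uM solution, and hydrolysis was followed at 480 nm.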
Sm TGR inh: inhibitors of Schistosoma mansoni thioredoxin glutathione reductase. Potency, µM (titrated, usually from 114 µM), for the others: at the top dose activity change, negative = inhibition, most hits filed as inhibitors. 3% of 360,000 active. purified TGR, DTNB reduction, TNB absorbance 405 nm. Q962Y6; also: nearly all actives have a fitted effect of over 60% in size
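First, TGR (20 nM dispensed) and NADPH were mixed with compound. Second, a 15 min room-temperature incubation followed. Third, further NADPH and then DTNB were added to start the reaction. Finally, TNB absorbance was monitored kinetically.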
AmpC inh detg: inhibitors of E. coli AmpC beta-lactamase with detergent; AmpC hydrolysis of nitrocefin, absorbance 480 nm, 0.01% Triton; P00811; AID 485294; Potency, µM (titrated, usually from 114 µM), for inactives: at the highest dose activity change, negative = inhibition, usual class: inhibitors; 0.041% of 370,000 active;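 also: 0% = no-compound wells and -100% = no-enzyme wells; nearly all actives have a fitted effect of over 25% in size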
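20 mM phosphate pH 7.0 + 0.01% (detergent screen) or 0.0001% Triton X-100; 5.3 nM AmpC reagent; cpd preinc 15 min RT; nitrocefin (800 uM stock) to start; A480 q20 s × 4 min; Activity was normalised to no-enzyme and no-compound control wells.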
AMA1-RON2 inh: AMA1-RON2 (P. falciparum) interaction inhibition. AID 720542. AlphaScreen AMA1-biotinylated RON2 peptide binding. 0.2% of 360,000 active. Potency, µM (doses to about 58.2 µM), for the others: at the top dose activity change, negative = inhibition, hits mostly inhibitors;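 also: 0% = vehicle wells and -100% = peptide control; nearly all actives have a fitted effect of over 45% in size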
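AMA1 (3D7) with his tag at 25 nM final met compounds first, then biotinylated RON2 peptide at 25 nM; detection used donor plus acceptor beads, 10 µg/mL apiece, read by AlphaScreen after 30 min at room temperature.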
Starred values were filed as active, the others as inactive; ? = inconclusive; . = not tested or not shown; [ ] = remark or other dose. Only some compounds are listed: those with a hit (about 3.2% of all), similar ones and a draw of the others. Unless noted, calls follow the shape of the dose curve; as a rule, active = well fitted curve in the direction sought with a large enough effect; inconclusive = small, poorly fitted or top-dose-only effect, or another doubt; inactive = no such curve, though single readings can be large; an effect the other way counts as inactive or inconclusive. Unless noted, % is scaled to controls: 0 for no effect and ±100 for the full control effect; potency is read from the fitted curve at half-maximal effect.

SMILES	RE007 growth inh	AmpC inh no detg	Sm TGR inh	AmpC inh detg	AMA1-RON2 inh
CCOC(=O)c1c(-c2ccc(C)o2)csc1NC(=O)CSc1ncn[nH]1	9%	-12%	20µM*	2%	11%
COCCCNC(=O)CS(=O)Cc1nc(-c2ccccc2C)oc1C (stereo unspecified)	-4%	2%	40µM*	-17%	18%
O=C(N/N=C/c1cc(Br)c(Br)o1)c1cccnc1	-2%	-21%	28µM*	2%	29%
Cc1ccc(C2CC(c3ccc(C)cc3)n3nc(N)nc3N2)cc1 (stereo unspecified)	9%	45µM*	-3%	?	9%
CC(=O)Nc1ccc(NCc2cccs2)cc1	7%	1%	17%	2%	0%
O=C1CN(C(=O)CNCc2cccc(Cl)c2)c2ccccc2N1	-15%	-15%	45µM*	0%	-19%
O=c1c(S(=O)(=O)c2cccc(Cl)c2)cn(Cc2ccccc2)c2cc(N3CCOCC3)c(F)cc12	.	.	0%	8%	.
Nc1nc2n(n1)C1(CCCCC1)C1=C(CCCC1)N2	.	1%	?	-21%	.
CCCN(CCC)C(=O)c1cc([N+](=O)[O-])cc2c1-c1ccc([N+](=O)[O-])cc1C2=C(C#N)C#N	1%	-29%	5µM*	7%	-2%
COc1ccc(OCc2nc(N)nc(Nc3ccccc3OC)n2)cc1	15%	1%	?	-16%	-4%
Cc1[nH]c2ccc(C(=O)N3CCN(c4ccccc4F)CC3)cc2c1C	.	.	-3%	-4%	.
CCOCCc1nn2c(=O)cc(COC(=O)c3ccccc3OC)nc2s1	.	.	-4%	8%	.
COc1cc(CNCCCSc2nnnn2C)cc(Br)c1OC	.	-10%	7%	-5%	.
Cc1ccc2c(c1)C(CCN)C(=O)N2Cc1ccccc1 (stereo unspecified)	-1%	26%	-11%	-3%	-9%
Cc1ccc(C(=O)Nc2ccc(C(=O)N/N=C/c3c[nH]c4ccccc34)cc2)cc1	-7%	-31%	-7%	?	26%
COC(=O)CN1C(=O)CSc2ccc(S(=O)(=O)Nc3c(C)cc(C)cc3C)cc21	.	.	2%	7%	.
COc1ccccc1NC(=S)N(CCc1c(C)[nH]c2ccccc12)Cc1cccs1	-8%	40µM*	-15%	?	-5%
Cc1ccc(-n2nc(-c3ccc(F)cc3)c3cnc4cc5c(cc4c32)OCO5)cc1C	.	.	2%	?	.
CSC(SC)=C(C#N)C(=O)c1ccccc1	16%	-20%	11µM*	0%	-1%
O=C(N/N=C/C=C/c1ccc2c(c1)OCO2)c1ccc([N+](=O)[O-])cc1	8%	-22%	-14%	?	102%
Cc1sc2nc(CN3CCCC3)nc(NCc3ccncc3)c2c1C	-13%	32%	40µM*	4%	29%
Cc1cc(C)cc(NC2=C(c3ccccc3)C(=O)c3ccccc32)c1	.	.	-2%	24%	.
CCOC(=O)CSC1=NC(=O)/C(=C/c2ccc(OC)cc2)S1	?	-32%	6.3µM*	-7%	-1%
CN1C(=O)N(CC(=O)N2CCN(S(=O)(=O)c3ccc(Cl)s3)CC2)C(=O)C12CCCCC2	13%	133%	45µM*	-3%	-1%[11.6 µM]
Oc1ccccc1C1=NC(c2ccccc2)NC(c2ccccc2)C1 (stereo unspecified)	-13%	.	.	.	4%
O=C(O)/C=C/C(=O)Nc1ccc(Oc2ncnc3cc(Cl)ccc23)nc1	32µM*	-21%	8.9µM*	2%	-3%
CCOc1ccccc1CNC(=O)c1ccc2nc(CCc3ccccc3)oc2c1	.	.	6%	-4%	.
O=c1c2ccccc2sn1-c1ccc(S(=O)(=O)N2CCCC2)cc1	0%	-29%	?	?	9%
O=C(NC(=S)Nc1cccc2cc(O)ccc12)c1ccccc1Br	2%	-36%	35µM*	4%	17%
